Laboratory results taken from PubChem BioAssay.
Active and inactive are the calls of the source.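 Rule for the calls: active = inhibition of the reporter signal at or above 50%; inactive = inhibition below 50%.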

Experiment: TLR3 IRF3 reporter activation blockers – cell-based, poly I:C stimulus, luciferase, 10K MLSCN set, primary screen (AID 602277)
Conditions: HEK293-TLR3 RL24 IRF3 luciferase reporter, at 10 µM, stronger effect = higher value

inhibition, inactive:
CN/C(=C/[N+](=O)[O-])NCCSCc1ccc(CN(C)C)o1 30.9%
Clc1ccccc1CN1CCc2sccc2C1 25.6%
CNCCCN1c2ccccc2CCc2ccccc21 24.2%
CC(C)(C)c1ccc(C(O)CCCN2CCC(C(O)(c3ccccc3)c3ccccc3)CC2)cc1 (stereo not given) 30%
CCOC(=O)C1=C(C)NC(C)=C(C(=O)OC)C1c1cccc(Cl)c1Cl (stereo not given) 6.81%
O=C1C(CCS(=O)c2ccccc2)C(=O)N(c2ccccc2)N1c1ccccc1 (stereo not given) 25.7%
Cc1noc(NS(=O)(=O)c2ccc(N)cc2)c1C -11.4%
CCn1nc(C(=O)O)c(=O)c2cc3c(cc21)OCO3 30.3%
CC(C)Oc1ccc2c(=O)c(-c3ccccc3)coc2c1 -186%
Cc1oncc1C(=O)Nc1ccc(C(F)(F)F)cc1 -197%
